Data from the supplement of paper PMC8728848.
Many of the other results were omitted from the sample, so the strongest signals are more common in it than they were.

Legend:
Test in all cases: glycan array binding signal (z-score within array); higher = stronger binding
[1] = tested on: Fuc(a1-2)Gal(b1-3)GalNAc(a1-3)[Fuc(a1-2)]Gal(b1-4)GlcNAc; settings: glycan notation: IUPAC condensed, linker removed
In short: (§1)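 The binding signal is a Z-score computed within each array. Data were drawn from 3228 arrays in the Consortium for Functional Glycomics database, restricted to those with a known protein sequence. Scores were averaged over arrays of the same protein sequence at different concentrations or buffers, and over linkers, and negative values can be taken as non-binding.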

[2] = tested on: Fuc(a1-2)Gal(b1-3)GlcNAc(b1-3)[Gal(b1-4)GlcNAc(b1-6)]Gal(b1-4)Glc; settings: glycan notation: IUPAC condensed, linker removed
In short: as §1

[3] = tested on: Fuc(a1-2)Gal(b1-3)GalNAc(a1-3)[Fuc(a1-2)]Gal(b1-4)Glc; settings: glycan notation: IUPAC condensed, linker removed
In short: as §1

[4] = tested on: Fuc(a1-2)Gal(b1-3)GalNAc(b1-3)Gal; settings: glycan notation: IUPAC condensed, linker removed
In short: as §1

Fuc(a1-2)Gal(b1-3)GalNAc = settings: glycan notation: IUPAC condensed, linker removed
In short: as §1

[5] = tested on: Fuc(a1-2)Gal(b1-3)GlcNAc(b1-3)Gal(b1-4)Glc; settings: glycan notation: IUPAC condensed, linker removed
In short: as §1

[6] = tested on: Fuc(a1-2)Gal(b1-3)GalNAc(b1-3)Gal(a1-4)Gal(b1-4)Glc; settings: glycan notation: IUPAC condensed, linker removed; mutation: R125K
In short: as §1

[7] = tested on: Fuc(a1-2)Gal(b1-3)GlcNAc(b1-2)Man(a1-3)[Fuc(a1-2)Gal(b1-3)GlcNAc(b1-2)Man(a1-6)]Man(b1-4)GlcNAc(b1-4)GlcNAc; settings: glycan notation: IUPAC condensed, linker removed
In short: as §1

[8] = tested on: Fuc(a1-2)Gal(b1-3)GalNAc(b1-3)Gal(b1-4)Glc; settings: glycan notation: IUPAC condensed, linker removed
In short: as §1

[9] = tested on: Fuc(a1-2)Gal(b1-3)GalNAc(b1-4)[Neu5Ac(a2-3)]Gal(b1-4)Glc; settings: glycan notation: IUPAC condensed, linker removed
In short: as §1

PILRa (Mus musculus), Q2YSF3, sequence (Q2YSF3 entry or part of it): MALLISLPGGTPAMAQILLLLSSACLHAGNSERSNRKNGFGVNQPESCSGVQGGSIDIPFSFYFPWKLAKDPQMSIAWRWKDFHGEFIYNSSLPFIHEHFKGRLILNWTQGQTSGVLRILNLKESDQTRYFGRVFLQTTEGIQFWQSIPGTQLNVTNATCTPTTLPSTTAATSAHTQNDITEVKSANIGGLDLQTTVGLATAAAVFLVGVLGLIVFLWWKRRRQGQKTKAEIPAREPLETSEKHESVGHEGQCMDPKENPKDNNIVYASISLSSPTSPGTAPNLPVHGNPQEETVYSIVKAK
Avaren (Actinomycete K97), sequence (chain, as listed by the source): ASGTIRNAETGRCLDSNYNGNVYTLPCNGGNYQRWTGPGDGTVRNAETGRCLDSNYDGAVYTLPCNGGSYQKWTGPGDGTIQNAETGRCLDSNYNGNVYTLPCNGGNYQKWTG
6RG (Lolium perenne), sequence (chain, as listed by the source): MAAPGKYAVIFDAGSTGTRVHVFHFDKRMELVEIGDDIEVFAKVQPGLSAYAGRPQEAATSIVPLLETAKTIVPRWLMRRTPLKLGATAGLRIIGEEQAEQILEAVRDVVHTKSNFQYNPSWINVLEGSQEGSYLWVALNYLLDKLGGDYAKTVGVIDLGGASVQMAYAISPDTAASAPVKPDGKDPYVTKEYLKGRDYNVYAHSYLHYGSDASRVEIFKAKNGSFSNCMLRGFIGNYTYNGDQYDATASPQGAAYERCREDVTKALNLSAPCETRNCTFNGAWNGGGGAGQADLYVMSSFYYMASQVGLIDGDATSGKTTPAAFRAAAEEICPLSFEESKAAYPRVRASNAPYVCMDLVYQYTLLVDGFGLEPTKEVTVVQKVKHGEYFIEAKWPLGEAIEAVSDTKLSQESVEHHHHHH
CHT (Homo sapiens), sequence (chain, as listed by the source): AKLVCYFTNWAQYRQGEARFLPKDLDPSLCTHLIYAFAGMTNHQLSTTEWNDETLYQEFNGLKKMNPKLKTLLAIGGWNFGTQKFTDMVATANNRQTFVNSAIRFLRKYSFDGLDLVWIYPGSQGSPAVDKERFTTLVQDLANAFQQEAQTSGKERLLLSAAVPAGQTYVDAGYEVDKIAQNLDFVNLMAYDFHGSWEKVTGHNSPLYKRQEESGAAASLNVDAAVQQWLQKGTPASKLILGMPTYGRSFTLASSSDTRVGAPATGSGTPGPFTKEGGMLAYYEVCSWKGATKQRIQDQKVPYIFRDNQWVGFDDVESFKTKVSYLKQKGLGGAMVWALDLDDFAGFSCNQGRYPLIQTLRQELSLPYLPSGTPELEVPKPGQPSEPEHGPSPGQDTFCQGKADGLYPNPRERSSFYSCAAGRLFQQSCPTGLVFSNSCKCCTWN
C3b (Homo sapiens), P01024, sequence (P01024 23-667): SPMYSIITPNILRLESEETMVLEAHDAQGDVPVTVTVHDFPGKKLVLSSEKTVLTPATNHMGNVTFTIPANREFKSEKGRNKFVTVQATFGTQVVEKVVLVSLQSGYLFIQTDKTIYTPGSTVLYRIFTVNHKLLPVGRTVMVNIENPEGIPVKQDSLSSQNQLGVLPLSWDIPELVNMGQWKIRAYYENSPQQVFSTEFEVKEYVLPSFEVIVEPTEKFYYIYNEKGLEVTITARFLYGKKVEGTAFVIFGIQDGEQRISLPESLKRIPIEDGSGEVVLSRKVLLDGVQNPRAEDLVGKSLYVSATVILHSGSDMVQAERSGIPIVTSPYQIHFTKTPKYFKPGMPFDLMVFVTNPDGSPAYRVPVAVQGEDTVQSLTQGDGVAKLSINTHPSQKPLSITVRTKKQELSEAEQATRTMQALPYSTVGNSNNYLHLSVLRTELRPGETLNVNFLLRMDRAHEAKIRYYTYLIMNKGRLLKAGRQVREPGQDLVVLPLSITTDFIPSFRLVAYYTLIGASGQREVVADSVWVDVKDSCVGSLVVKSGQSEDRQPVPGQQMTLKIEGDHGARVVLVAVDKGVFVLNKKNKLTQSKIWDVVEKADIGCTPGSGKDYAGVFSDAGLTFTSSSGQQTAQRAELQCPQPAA
CHI3L1 (Homo sapiens), P36222, sequence (P36222 whole entry): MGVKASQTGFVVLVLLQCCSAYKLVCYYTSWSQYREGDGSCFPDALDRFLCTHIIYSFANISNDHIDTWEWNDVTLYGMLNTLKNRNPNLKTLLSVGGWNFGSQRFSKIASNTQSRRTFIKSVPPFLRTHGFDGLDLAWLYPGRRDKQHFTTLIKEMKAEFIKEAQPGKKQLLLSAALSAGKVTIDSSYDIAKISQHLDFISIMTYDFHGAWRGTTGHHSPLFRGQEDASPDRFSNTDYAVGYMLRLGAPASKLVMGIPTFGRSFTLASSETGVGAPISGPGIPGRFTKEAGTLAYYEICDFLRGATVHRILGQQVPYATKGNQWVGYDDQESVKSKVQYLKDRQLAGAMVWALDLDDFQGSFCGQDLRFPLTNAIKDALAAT

For Avaren (Actinomycete K97), the “glycan array binding signal (z-score)” value [1] was -0.138 and the “glycan array binding signal (z-score)” value [2] was -0.128.
For PILRa (Mus musculus), Q2YSF3, the “glycan array binding signal (z-score)” value [3] was 0.037, the “glycan array binding signal (z-score)” value [4] was 0.134 and the “glycan array binding signal (z-score)” value (Fuc(a1-2)Gal(b1-3)GalNAc) was -0.151. For the same substance, the “glycan array binding signal (z-score)” value [5] was -0.127 and the “glycan array binding signal (z-score)” value [2] was -0.176.
In the case of Siglec-8 (Homo sapiens), Q9NYZ4, the “glycan array binding signal (z-score)” value ([3]; mutation: R125K) is reported as 0.206, the “glycan array binding signal (z-score)” value [6] is reported as -0.14 and the “glycan array binding signal (z-score)” value (Fuc(a1-2)Gal(b1-3)GalNAc; mutation: R125K) is reported as -0.339. The “glycan array binding signal (z-score)” value [7] was 0.028.
In the case of 6RG (Lolium perenne), the “glycan array binding signal (z-score)” value [8] is reported as 7.3 and the “glycan array binding signal (z-score)” value [5] is reported as 6.52.
In the case of C3b (Homo sapiens), P01024, the “glycan array binding signal (z-score)” value [9] is reported as 0.329.
In the case of CHT (Homo sapiens), the “glycan array binding signal (z-score)” value (Fuc(a1-2)Gal(b1-3)GalNAc; mutation: D138V, E140I) is reported as 0.451.
In the case of CHI3L1 (Homo sapiens), P36222, the “glycan array binding signal (z-score)” value [7] is reported as -0.032.
